# Where “and” joins values, the source holds several entries; their conditions need not be identical. Equal entries are not always repeated. Inconclusive results are not listed. Where a call stands in place of a potency, no number is given. Calls of active or inactive are those of the source. Calls follow the shape of the dose curve; as a rule, active = well fitted curve in the direction sought with a large enough effect; inconclusive = small, poorly fitted or top-dose-only effect, or another doubt; inactive = no such curve, though single readings can be large; an effect the other way counts as inactive or inconclusive. Numbered stars: 1 amine (or outer) side, 2 acyl side, 3 side chain; on linkers, the order of the positions; unused ones are H or OH. Bridge positions count the residues as written; N and C are the ends. Square brackets hold non-standard residues; d marks the D form. Peptide text beside a SMILES is read from it. I, II: the chains in the order shown. Actinocin(9to1) = Cc1c2oc3c(C)ccc(C(=O)[*:1])c3nc-2c(C(=O)[*:2])c(N)c1=O; NMeV = CN[C@H](C(=O)O)C(C)C; Sar = CNCC(=O)O
# Legend:
# [1] = system: Zika virus NS2B-NS3 protease; assay: Primary screen GU AMC qHTS for Zika virus inhibitors (AID 1347154); also: nearly all actives have a fitted effect of over 70% in size; also: potency is read from the fitted curve at half-maximal effect
# Procedure, shortened: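 Unlinked Zika NS2B hydrophilic domain–NS3 protease complex at 25 nM in 10 mM Tris-HCl pH 8.0, 0.01% Tween 20, with an AMC peptide substrate. Fluorescence change (340/450 nm) over 15 min at room temperature, normalized to controls, fitted to 4-parameter Hill.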
# [2] = system: Zika virus NS2B-NS3 protease (unlinked); assay: Optimization of GU AMC qHTS for Zika virus inhibitors: Unlinked NS2B-NS3 protease assay (AID 1347151); also: nearly all actives have a fitted effect of over 80% in size; also: potency is read from the fitted curve at half-maximal effect
# Procedure, shortened: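 In this qHTS, compounds acted on 25 nM unlinked Zika NS2B–NS3 in pH 8.0 Tris/Tween buffer. Cleavage of an AMC peptide ran 15 min at room temperature, to about 20% conversion.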
# [3] = biological target: Lysine-specific demethylase 5B (Homo sapiens) (UniProt Q9UGL1); assay: Optimization screen for KDM5B Histone Demethylases FDH coupled qHTS against the LOPAC library (AID 1347166)
# Chain of Lysine-specific demethylase 5B (Homo sapiens) (Q9UGL1 whole entry, looked up): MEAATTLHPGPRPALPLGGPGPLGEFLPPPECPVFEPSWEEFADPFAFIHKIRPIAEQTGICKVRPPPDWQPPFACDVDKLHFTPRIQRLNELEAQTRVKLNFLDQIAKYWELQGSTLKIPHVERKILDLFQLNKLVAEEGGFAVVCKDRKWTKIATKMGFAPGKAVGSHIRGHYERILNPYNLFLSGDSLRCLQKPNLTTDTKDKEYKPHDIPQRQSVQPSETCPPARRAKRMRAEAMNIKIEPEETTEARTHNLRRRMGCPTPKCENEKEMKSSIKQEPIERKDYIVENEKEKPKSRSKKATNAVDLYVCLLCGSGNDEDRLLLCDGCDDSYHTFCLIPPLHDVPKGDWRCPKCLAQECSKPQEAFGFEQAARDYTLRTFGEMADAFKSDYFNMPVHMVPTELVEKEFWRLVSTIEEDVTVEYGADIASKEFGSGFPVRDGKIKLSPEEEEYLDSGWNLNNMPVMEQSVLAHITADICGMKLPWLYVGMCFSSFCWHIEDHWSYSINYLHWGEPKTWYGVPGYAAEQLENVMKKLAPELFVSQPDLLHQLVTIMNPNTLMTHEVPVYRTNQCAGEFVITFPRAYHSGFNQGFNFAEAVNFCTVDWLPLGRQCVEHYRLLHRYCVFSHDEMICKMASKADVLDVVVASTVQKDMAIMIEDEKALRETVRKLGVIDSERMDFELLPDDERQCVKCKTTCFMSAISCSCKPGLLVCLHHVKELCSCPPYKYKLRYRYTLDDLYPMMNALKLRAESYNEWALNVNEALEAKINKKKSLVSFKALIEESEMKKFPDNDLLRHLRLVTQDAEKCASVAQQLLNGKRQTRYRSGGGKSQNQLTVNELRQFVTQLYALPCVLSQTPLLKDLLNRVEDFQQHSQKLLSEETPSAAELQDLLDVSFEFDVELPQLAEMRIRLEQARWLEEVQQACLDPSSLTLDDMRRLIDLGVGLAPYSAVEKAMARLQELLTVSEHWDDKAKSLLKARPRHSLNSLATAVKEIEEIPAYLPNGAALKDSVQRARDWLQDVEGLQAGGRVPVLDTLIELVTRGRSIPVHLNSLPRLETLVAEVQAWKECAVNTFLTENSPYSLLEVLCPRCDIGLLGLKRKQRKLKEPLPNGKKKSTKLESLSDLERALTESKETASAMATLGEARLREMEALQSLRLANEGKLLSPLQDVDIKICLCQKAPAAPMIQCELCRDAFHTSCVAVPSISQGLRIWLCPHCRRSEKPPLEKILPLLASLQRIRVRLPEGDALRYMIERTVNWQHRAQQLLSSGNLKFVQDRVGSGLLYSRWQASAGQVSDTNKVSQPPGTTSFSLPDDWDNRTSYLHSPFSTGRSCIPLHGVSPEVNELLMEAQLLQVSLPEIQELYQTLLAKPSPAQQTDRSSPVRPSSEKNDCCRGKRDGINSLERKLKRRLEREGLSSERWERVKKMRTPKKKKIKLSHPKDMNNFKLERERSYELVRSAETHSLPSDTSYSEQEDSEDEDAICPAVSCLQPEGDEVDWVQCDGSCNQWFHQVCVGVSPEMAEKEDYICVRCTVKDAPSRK
# Procedure, shortened: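 KDM5BDeltaAP (200nM final) preincubated 10 min with compound, then 12.5uM H3K4Me3, 25uM a-ketoglutarate, ascorbate, Fe(II), NAD+ and FDH added; 50mM HEPES pH 7.5, 0.01% Tween-20. NADH fluorescence (340/450 nm) change over 30 min, room temperature.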
# [4] = system: Zika virus NS2B-NS3 protease (linked); assay: 384 well plate NINDS AMC confirmatory qHTS for Zika virus inhibitors (AID 1347163);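 also: linked protease at 5 30 or 60 nM final depending on run; fluorescence of AMC released from Ac-VKTGKR-AMC peptide cleaved by the protease; top concentration of the series differs between compounds; nearly all actives have a fitted effect of over 50% in size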
# Procedure, shortened: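 Linked NS2B-NS3 protease (final 5 nM, 30 nM or 60 nM) was preincubated with compounds (final up to 1 mM) for ~15 minutes. Ac-VKTGKR-AMC substrate (final 30 microM) then reacted for 25 minutes at room temperature in the dark. Fluorescence (ex 355/em 460 nm) was normalized to no-enzyme and no-inhibitor controls.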
# [5] = system: Zika virus NS2B-NS3 protease (linked construct); assay: 384 well plate NINDS Rhodamine confirmatory qHTS for Zika virus inhibitors (AID 1347164); also: nearly all actives have a fitted effect of over 65% in size; also: potency is read from the fitted curve at half-maximal effect
# Procedure, shortened: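 Cleavage of Ac-LKRR-Rhodamine 110 (10 microM final) by linked protease (final 5, 30 or 60 nM) was followed as fluorescence at 485/538 nm after 25 min, room temperature, dark. Compounds preincubated ~15 min.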
# [6] = Vero cells viability qHTS for Zika virus inhibitors (AID 1347167)
# Procedure, shortened: (§1)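 Cells seeded at 2.5 x 10^5 cells/mL in DMEM with 4% FBS and attached overnight at 37 degrees C, then exposed to compound for 24 to 48 hours. Viability read as ATP content by CellTiter Glo luminescence.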
# [7] = HepG2 cells viability qHTS for Zika virus inhibitors (AID 1347168)
# Procedure, shortened: as §1
# [8] = Tertiary RLuc qRT-PCR qHTS assay for Zika virus inhibitors (AID 1347169); also: nearly all actives have a fitted effect of over 55% in size; also: potency is read from the fitted curve at half-maximal effect
# Procedure, shortened: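 Inhibition of ZIKV-RLuc replication in Vero cells, read as Renilla luminescence 1-1.5 hrs after live-cell substrate addition, following 48-72 hrs infection at MOI 1-2 in presence of compound.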
# [9] = system: Zika virus NS2B-NS3 protease (linked construct); assay: Primary screen NINDS Rhodamine qHTS for Zika virus inhibitors (AID 1347160); conditions: outcome: dose series up to 57.1 µM; also: nearly all actives have a fitted effect of over 55% in size
# Procedure, shortened: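 Purified linked NS2B-NS3 protease (NS2B hydrophilic domain joined to NS3 protease by flexible linker), 25 nM in 10 mM Tris-HCl pH 8.0, 0.01% Tween 20. Compounds titrated, 15 min preincubation at room temperature; 1.5 microM Rhodamine110 substrate, FITC fluorescence change over 15 min.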
# [10] = system: Zika virus NS2B-NS3 protease (linked construct); assay: Confirmatory screen NINDS AMC qHTS for Zika virus inhibitors (AID 1347152); also: nearly all actives have a fitted effect of over 70% in size; also: potency is read from the fitted curve at half-maximal effect
# Procedure, shortened: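 Concentration-response confirmation used the NINDS linked protease (NS2B hydrophilic domain joined to NS3 protease domain), 1 nM, with a 15-min compound preincubation. Substrate, Nle-KRR-AMC at 10 microM, was read by UV fluorescence before and after 15 min.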
# [11] = system: Zika virus NS2B-NS3 protease (unlinked complex); assay: Confirmatory screen GU AMC qHTS for Zika virus inhibitors (AID 1347153); also: nearly all actives have a fitted effect of over 70% in size
# Procedure, shortened: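 Noncovalent NS2B hydrophilic domain/NS3 protease complex (25 nM) in 10 mM Tris-HCl pH 8.0, 0.01% Tween 20 was preincubated 15 min at room temperature with compounds. Then 10 µM AMC substrate (Km 18.3 µM) was added; fluorescence was read over 15 min and fitted to a 4-parameter Hill equation.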
# [12] = Confirmatory screen NINDS Rhodamine qHTS for Zika virus inhibitors (AID 1347161); also: nearly all actives have a fitted effect of over 60% in size; also: potency is read from the fitted curve at half-maximal effect
# Procedure, shortened: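 Single-chain NS2B-NS3 protease, 25 nM, pH 8.0; compounds preincubated 15 min. Activity: Rhodamine110 release from 1.5 microM substrate over 15 min, room temperature, data fitted to 4-parameter Hill.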
# [13] = Confirmatory screen GU Rhodamine qHTS for Zika virus inhibitors qHTS (AID 1347157); conditions: purified enzyme assay, Rhodamine110 substrate fluorescence, 15 min; also: potency is read from the fitted curve at half-maximal effect; nearly all actives have a fitted effect of over 70% in size
# Procedure, shortened: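 Noncovalent NS2B hydrophilic domain/NS3 protease complex (25 nM final) in 10 mM Tris-HCl pH 8.0, 0.01% Tween 20, preincubated 15 min with compounds (up to 114 microM), then 1.5 microM Rhodamine110 substrate. Fluorescence change over 15 min fitted to 4-parameter Hill.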
# [14] = ZIKV-mCherry secondary qHTS for Zika virus inhibitors (AID 1347158); also: potency is read from the fitted curve at half-maximal effect
# Procedure, shortened: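 Vero cells (5,000/well) were given compound, then infected with ZIKV-mCherry at MOI 1 for 48–72 h at 37 °C. After PFA fixation and Hoechst staining, imaging gave percent mCherry-positive cells. The positivity threshold was RFU above 450, 3 SD over negative controls.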
compound,measurement,setting,value
C[C@H](O)C(=O)Nc1c(I)c(C(=O)NC(CO)CO)c(I)c(C(=O)NC(CO)CO)c1I,Potency,[1],inactive
CCCn1c(=O)[nH]c(=O)c2[nH]cnc21,Potency,[2],inactive
same,outcome,[3],inactive
CC(O)C(=O)O (configuration not stated),Potency,[1],inactive
Oc1ccc(O)cc1,Potency,[2],inactive
same,Potency,[1],inactive
CNCCC(Oc1ccccc1C)c1ccccc1 (configuration not stated),Potency,[2],inactive
same,outcome,[3],inactive
C[N+]1(CCCCC[N+]2(C)CCCC2)CCCC1,Potency,[2],inactive
same,outcome,[3],inactive
COc1c(C)c2c(c(O)c1C/C=C(\C)CCC(=O)O)C(=O)OC2,Potency,[2],24.1 µM (active)
same,Potency,[1],inactive
same,outcome,[4],inactive
same,Potency,[5],inactive
same,Potency,[6],inactive
same,Potency,[7],inactive
same,Potency,[8],739 nM (active)
C1CCc2nnnn2CC1,Potency,[2],inactive
same,Potency,[1],inactive
same,outcome,[3],inactive
CC1(C)CCC(NC(=O)[C@@H](N)CCC(=O)O)CC1,Potency,[2],inactive
same,outcome,[3],inactive
COc1cc2c(cc1O)CC[C@@H]1[C@@H]2CC[C@]2(C)[C@@H](O)CC[C@@H]12,Potency,[2],inactive
same,outcome,[3],inactive
CC[C@H](C)C(=O)O[C@H]1CCC=C2C=C[C@H](C)[C@H](CC[C@@H]3C[C@@H](O)CC(=O)O3)[C@H]21,Potency,[2],inactive
same,outcome,[3],inactive
C[C@@H]1CN(CCCn2c3ccccc3c3ccccc32)C[C@H](C)N1,Potency,[1],inactive
CC(CCc1ccccc1)NCC(O)c1ccc(O)c(C(N)=O)c1 (configuration not stated),Potency,[2],26.7 µM (active)
same,outcome,[9],inactive
COc1cc(C(=S)N2CCOCC2)cc(OC)c1OC,Potency,[1],inactive
C[C@@H]1C[C@H]2[C@@H]3CCC4=CC(=O)C=C[C@]4(C)[C@@]3(F)[C@@H](O)C[C@]2(C)[C@H]1C(=O)CO,Potency,[1],inactive
C[C@@H]1C(=O)NC2=Nc3cccc(Cl)c3CN21,Potency,[2],inactive
same,outcome,[3],inactive
N[C@@H](Cc1cnc[nH]1)C(=O)O,Potency,[2],inactive
same,outcome,[3],inactive
O=C1CCC(c2ccc(-n3ccnc3)cc2)=NN1,Potency,[2],inactive
same,outcome,[3],inactive
COCc1c(C(C)C)nc(C(C)C)c(/C=C/[C@@H](O)C[C@@H](O)CC(=O)O)c1-c1ccc(F)cc1,Potency,[1],inactive
COC(=O)[C@H]1[C@H]2C[C@H]3c4[nH]c5ccccc5c4CCN3C[C@H]2CC[C@@H]1O,Potency,[2],inactive
same,outcome,[3],inactive
CCCC1O[C@@H]2C[C@H]3[C@@H]4CCC5=CC(=O)C=C[C@]5(C)[C@H]4[C@@H](O)C[C@]3(C)[C@]2(C(=O)CO)O1 (some centres not stated),Potency,[2],inactive
same,outcome,[3],inactive
Cc1c(C)n(CCN(C)C)c2ccc(C(=O)OCCN(C)C)cc12,Potency,[1],inactive
COc1cc(NS(C)(=O)=O)ccc1Nc1c2ccccc2nc2ccccc12,Potency,[2],29.9 µM (active)
"Cc1c2oc3c(C)ccc(C(=O)N[C@@H]4C(=O)N[C@H](C(C)C)C(=O)N5CCC[C@H]5C(=O)N(C)CC(=O)N(C)[C@@H](C(C)C)C(=O)O[C@@H]4C)c3nc-2c(C(=O)N[C@@H]2C(=O)N[C@H](C(C)C)C(=O)N3CCC[C@H]3C(=O)N(C)CC(=O)N(C)[C@@H](C(C)C)C(=O)O[C@@H]2C)c(N)c1=O (I: T[dV]P[Sar][NMeV] / II: T[dV]P[Sar][NMeV]; ester I:1-I:C, II:1-II:C; linker I:N-II:N via Actinocin(9to1))",Potency,[2],27.1 µM (active)
same,Potency,[10],inactive
same,Potency,[11],inactive
same,Potency,[1],inactive
same,Potency,[12],inactive
same,Potency,[6],inactive
same,Potency,[7],inactive
same,Potency,[8],165 nM (active)
N[C@H](CO)C(=O)O,Potency,[2],inactive
same,Potency,[1],inactive
same,outcome,[3],inactive
Nc1nc2ncc(CNc3ccc(C(=O)N[C@@H](CCC(=O)O)C(=O)O)cc3)nc2c(=O)[nH]1,Potency,[11],inactive
same,Potency,[1],18.1 µM (active)
same,Potency,[12],55.3 µM (active)
same,Potency,[6],inactive
same,Potency,[7],inactive
same,Potency,[8],inactive
CCC(NC(C)C)C(O)c1ccc(O)c(O)c1 (configuration not stated),Potency,[2],inactive
CC(C)COC(=O)OCN1C(=O)CN(CCN2CC(=O)N(COC(=O)OCC(C)C)C(=O)C2)CC1=O,Potency,[2],inactive
same,outcome,[3],inactive
CCCC(=O)Nc1ccc(OCC(O)CNC(C)C)c(C(C)=O)c1 (configuration not stated),Potency,[1],inactive
O=C(O)c1cc2cc(Cc3cccnc3)ccc2o1,Potency,[2],inactive
same,outcome,[3],inactive
C[C@]12CC[C@@H]3c4ccc(O)cc4CC[C@H]3[C@@H]1CC[C@@H]2O,Potency,[2],inactive
same,Potency,[1],inactive
same,outcome,[3],inactive
CC(C)(C)CC(C)(C)c1ccc(OCCOCC[N+](C)(C)Cc2ccccc2)cc1,Potency,[2],inactive
same,Potency,[1],inactive
same,outcome,[9],inactive
same,Potency,[6],inactive
same,Potency,[7],inactive
same,Potency,[8],33 µM (active) and 13.1 µM (active) and 10.4 µM (active)
CNCCC=C1c2ccccc2CCc2ccccc21,Potency,[2],inactive
same,outcome,[3],inactive
O=C(Nc1ccc(Oc2ccc(Cl)cc2)c(Cl)c1)c1cc(I)cc(I)c1O,Potency,[10],13.6 µM (active)
same,Potency,[11],21.5 µM (active)
same,Potency,[1],14.1 µM (active)
same,Potency,[13],6.31 µM (active)
same,Potency,[14],11.2 µM (active)
same,Potency,[12],20 µM (active) and 3.93 µM (active)
same,Potency,[5],20 µM (active)
same,Potency,[7],inactive
same,Potency,[8],26200 nM (active)
